TrxR1 substrate: qHTS Assay for Substrates of Mammalian Selenoprotein Thioredoxin Reductase 1 (TrxR1): qHTS | purified TrxR1 substrate turnover, NADPH consumption readout | Potency, µM (doses to about 114 µM), inactives show at the top dose activity change, negative = substrate turnover | Thioredoxin reductase 1, cytoplasmic (Rattus norvegicus), O89049 | 390,000 compounds, 0.01% hits; further: potency means the concentration at half of the fitted maximal effect; nearly all actives have a fitted effect of over 50% in size
Target sequence (O89049 whole entry, looked up): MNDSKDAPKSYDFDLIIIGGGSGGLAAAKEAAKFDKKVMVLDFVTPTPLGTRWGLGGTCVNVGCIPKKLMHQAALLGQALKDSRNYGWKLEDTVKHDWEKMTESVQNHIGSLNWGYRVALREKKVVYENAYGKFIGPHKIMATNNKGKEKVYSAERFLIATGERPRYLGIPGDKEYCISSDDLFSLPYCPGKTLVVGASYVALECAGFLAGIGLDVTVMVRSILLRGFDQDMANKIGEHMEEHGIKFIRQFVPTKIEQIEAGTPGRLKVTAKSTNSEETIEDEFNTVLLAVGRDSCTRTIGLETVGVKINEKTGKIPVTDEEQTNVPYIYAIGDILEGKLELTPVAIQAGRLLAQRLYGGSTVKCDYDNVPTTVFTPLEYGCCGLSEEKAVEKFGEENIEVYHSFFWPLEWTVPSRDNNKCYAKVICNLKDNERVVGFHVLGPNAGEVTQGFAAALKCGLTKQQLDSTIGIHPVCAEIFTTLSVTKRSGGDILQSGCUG
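Rat TrxR1, dispensed at 90 nM, was prereduced with 400 uM NADPH (final) for 5 min at ~22 deg C, then incubated with compound 15 min before 400 uM selenite. A first-read NADPH fluorescence drop versus no-compound background flagged substrates.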
Pin1 inhibitor: qHTS Assay to Find Inhibitors of Pin1 | Peptidyl-prolyl cis-trans isomerase NIMA-interacting 1 (Homo sapiens), Q13526 | Potency, µM (titrated, usually from 115 µM), without a hit: at the top dose activity, negative = inhibition, usual class: inhibitors | Pin1 FP peptide displacement, HiFluor488, 10 min | AID 504891, 2011 | 390,000 compounds, 0.009% hits; active means well fitted inhibition curve with a large enough effect in the polarisation, with a control signal flat, not every such curve was filed as active; inconclusive means small, poorly fitted or top-dose-only effect, or effect the other way, or a change in a side signal; inactive means no such curve, though single readings can be large or run the other way; the % refers to the polarisation; further: potency means the concentration at half of the fitted maximal effect
TrxR1 inh: qHTS Assay for Inhibitors of Mammalian Selenoprotein Thioredoxin Reductase 1 (TrxR1): qHTS. AID 588453, 2011. recombinant rTrxR1, NADPH fluorescence consumption, selenite substrate. Potency, µM (series often up to 114 µM), inactives show at the highest dose activity change, negative = inhibition, actives largely listed as inhibitors. 390,000 compounds, 1% hits; further: potency means the concentration at half of the fitted maximal effect; nearly all actives have a fitted effect of over 65% in size
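Rat TrxR1 (90 nM in the dispensed reagent) was pre-reduced with 400 uM NADPH for 5 min at room temperature, then incubated with compound for 15 min. After 400 uM selenite was added, NADPH fluorescence (Ex 340/Em 450 nm) was followed for 8 min.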
GALK inhibitor: qHTS Assay for Inhibitors of Human Galactokinase (GALK); Purified GALK, Kinase-Glo residual ATP luminescence; Potency, µM (titrated, usually from 57.5 µM), inactives show at the highest dose activity change, negative = inhibition, hits mostly inhibitors; 270,000 compounds, 0.007% hits; AID 1868, 2009; further: potency means the concentration at half of the fitted maximal effect
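Human GALK (5 nM) with 35 uM ATP and 100 uM galactose in 20 mM HEPES pH 8.0, 5 mM MgCl2, 60 mM NaCl, 1 mM DTT, 0.01% BSA. After 1 h at room temperature, leftover ATP was read by Kinase-Glo Plus luminescence.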
GCN5L2 inh: qHTS Assay for Inhibitors of GCN5L2. Histone acetyltransferase KAT2A (Homo sapiens), Q92830. 390,000 compounds, 0.21% hits. GCN5L2 HAT assay, ThioGlo1 CoA-SH fluorescence. Potency, µM (top dose mostly 58.9 µM), for the others: top-dose activity change, negative = inhibition, usual class: inhibitors; further: potency means the concentration at half of the fitted maximal effect
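Preincubate 20nM GCN5L2 with compound 15 min, RT → add 50uM ThioGlo1 + 75uM H3(1-25) + 70uM acetyl-CoA → read fluorescence 0 and 20 min. Primary qHTS; fluorescent artifacts likely.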
Giardia killer: Small Molecules that selectively kill Giardia lamblia: qHTS | 340,000 compounds, 0.15% hits | AID 540267, 2011 | activity change, % at 7.66 µM, hits read low | Giardia lamblia trophozoite viability; in the data active means activity change below about -80%; inconclusive means between about -30% and that limit;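 further: parasites exposed to compound for two days anaerobically before the ATP read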
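Media and compound were dispensed first, then trophozoites at 100 cells/well; plates sat 48 hrs at 37 deg C without oxygen before ATP luminescence reagent was added and read after 15-30 min at room temperature.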
The depositor's hits bear a star; ? = inconclusive; . = not tested or not shown; [ ] = dose if it differs, or a comment. In the library only some 1.3% were active in any assay of this set; here they are far more common. Unless noted, the call rests on the fitted dose curve; in most records, active means well fitted curve in the direction sought with a large enough effect; inconclusive means small, poorly fitted or top-dose-only effect, or another doubt; inactive means no such curve, though single readings can be large; an effect the other way counts as inactive or inconclusive. On the % scale 0 is the no-effect control and ±100 the full control effect.

SMILES	TrxR1 substrate	Pin1 inhibitor	TrxR1 inh	GALK inhibitor	GCN5L2 inh	Giardia killer
CCOC(=O)c1cccc(NC(=O)C2CCN(S(=O)(=O)c3ccc4c(c3)oc(=O)n4C)CC2)c1	-10.5%	16.4%	-0.1%	.	2.1%	.
O=C(CSc1nc2ccccc2n1Cc1ccccc1Cl)NCc1ccccc1	-6.2%[57.1 µM]	46.2%	0.0%[57.1 µM]	.	-6.4%	.
O=C(Nc1ccccc1C(=O)Nc1ccncc1)c1ccccc1	2.1%	-0.7%	23.6%	-0.1%	-0.5%	-11.7
CCc1ccc(-n2c(CCC(=O)O)ccc2-c2cccs2)cc1	7.8%	14.2%	35.5µM*	.	-11.2%	.
Nc1ncnc(Sc2ccc(Cl)cc2)c1[N+](=O)[O-]	-0.1%	-1.7%	-0.8%	-0.2%	1.8%	-0.3
Cc1nc([N+](=O)[O-])cn1CC(=O)c1ccccc1	4.4%	6.3%	21.6%	.	-1.0%	-2.6
COc1ccc2oc(=O)c(-c3nnc(NCc4ccco4)s3)cc2c1	6.4%	?	15.8µM*	0.9%	-12.4%	-24.9
COC(=O)CS(=O)(=O)c1nc2ccccc2nc1N1CCCCC1	-1.0%	8.3%	?	.	-6.0%	.
O=C(COc1ccc(Cl)cc1Cl)Nc1ccccn1	6.8%	0.9%	26.3%	7.8%	-3.1%	-100.7*
COc1cc(C(=O)COC(=O)c2ccncc2)cc(OC)c1OC	-3.3%	9.9%	22.2%	.	-3.4%	18.1
N#Cc1c(-c2ccc(Cl)cc2)no[n+]1[O-]	.	-9.1%	.	.	.	.
CCCCCCNC(=O)N[C@@H](C(=O)NCCC[C@H]1CN2C(=NC[C@@H]2Cc2ccccc2)N1CCc1cccc(OC)c1)C(C)C	2.1%[57.1 µM]	-0.6%	?	3.5%	39.8µM*	-8.2
C/C=C\C=C/C(=O)Nc1cccc(C2=NOC3(C2)C[C@H](C(N)=O)N(C(=O)CC)C3)c1 (stereo not given in full)	-3.2%[57.1 µM]	14.4%	14.1µM*	-2.1%	-9.8%	7.3
O=C(CSc1ccc(Cl)cc1)N/N=C/c1ccc([N+](=O)[O-])o1	7.2%	-0.7%	?	-4.6%	-12.1%	-94.6*
c1ccc2[nH]c(CSc3ncnc4c3oc3ccccc34)nc2c1	-4.9%	?	-2.0%	-3.9%	39.8µM*	-17.4
O=C(/C=C/c1ccco1)Nc1ccc2nn(-c3ccccc3)nc2c1	-4.8%	33.4%	56.2µM*	-0.5%	-7.3%	13.1
O=C(CCN1CCN(c2ccccc2F)CC1)c1ccc(Br)cc1	10.3%	-1.5%	0.282µM*	-0.3%	-9.9%	14.8
COc1ccc(CNC(=O)c2ccc(Cl)c(S(=O)(=O)N3CCOCC3)c2)cc1OC	3.5%	-1.6%	15.6%	.	-4.3%	4.5
N#CC(C#N)=C1C=CC=CN1/C(=C\c1ccco1)C(=O)c1ccc(-c2ccccc2)cc1	2.3%	5.2%	7.08µM*	-5.1%	-9.2%	-17.5
C=CCn1c(SCC(=O)NC2CCCC2)nc2scc(-c3ccco3)c2c1=O	-3.2%	83.6%	35.5µM*	-0.5%	-8.1%	4.1
CCCC(=O)N(C)c1ccc(/C=C2\C=Cc3ccccc32)cc1	-6.7%	.	20µM*	.	.	.
CCN1CCN(c2cc(N3CCN(C(=O)c4ccco4)CC3)c3c4c(onc24)-c2ccccc2C3=O)CC1	-11.3%	?	-23.8%	9.3%	-4.4%	-0.9
